MITF inh = MITF inhibitors, primary screen, biochemical, AlphaScreen, human | Microphthalmia-associated transcription factor (Homo sapiens), O75030 | AlphaScreen MITF homodimerization, bead proximity signal | inhibition, % at 2.6 µM | 650,000 compounds, 0.91% hits | AID 1259374, 2018; in the data active means inhibition above about 50%
Target sequence (O75030 whole entry, looked up): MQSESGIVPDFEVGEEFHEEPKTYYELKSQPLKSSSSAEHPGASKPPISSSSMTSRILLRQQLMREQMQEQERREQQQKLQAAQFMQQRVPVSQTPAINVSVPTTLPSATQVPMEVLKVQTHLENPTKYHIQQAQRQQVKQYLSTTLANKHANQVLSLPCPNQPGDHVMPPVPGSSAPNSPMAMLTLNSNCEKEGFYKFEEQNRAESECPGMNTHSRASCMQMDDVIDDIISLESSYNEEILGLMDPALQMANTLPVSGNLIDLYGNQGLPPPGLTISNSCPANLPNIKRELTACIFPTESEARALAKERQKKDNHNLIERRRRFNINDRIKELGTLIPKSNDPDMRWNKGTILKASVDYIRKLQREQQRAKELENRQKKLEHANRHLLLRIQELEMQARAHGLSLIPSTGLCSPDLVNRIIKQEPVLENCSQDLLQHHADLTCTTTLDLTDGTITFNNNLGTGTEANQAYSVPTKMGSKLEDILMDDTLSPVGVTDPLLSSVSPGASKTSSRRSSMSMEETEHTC
FBW7 activator = FBW7 E3 ligase activators, primary screen, biochemical, AlphaScreen, human; F-box/WD repeat-containing protein 7 (Homo sapiens), Q969H0; AlphaScreen FBW7–phospho-cyclin E peptide binding, activator screen; normalized activity (activation), % at 26.1 µM; 650,000 compounds, 0.13% hits; in the data active means normalized activity above about 1.9%;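 further: purified mutant Fbw7 with reduced substrate affinity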
TEAD-YAP inh = TEAD-YAP interaction inhibition, primary screen, TEAD-YAP interaction inhibitor project, luminescence, HEK-TIYL cells; TEAD-Gal4/YAP UAS-luciferase luminescence; inhibition, % at 9.12 µM; AID 1259422, 2018; 640,000 compounds, 1.4% hits; in the data active means inhibition above about 32%
GPR151 ag = activators of human GPR151, primary screen, cell-based, PathHunter beta-arrestin, luminescence; 650,000 compounds, 1% hits; PathHunter beta-arrestin GPR151 cells; AID 1508602, 2020; activation, % at 11.2 µM; in the data active means activation above about 4.9%
Each line names hits and unclear results; the compound was inactive in the other large screens. The list is not random: actives were taken first. Their share in the collection is about 3.5%.

CN1CCN(c2ccc(CNS(=O)(=O)Cc3cccc(C(F)(F)F)c3)cc2)CC1	TEAD-YAP inh 38.2
COc1cccc(CNc2ccc(F)c(F)c2)c1OC	none
Nc1ccc2nc(SCC(=O)N3CCN(c4ccc(Cl)cc4)CC3)sc2c1	TEAD-YAP inh 51.1
O=C1NC2(CCN(Cc3cccs3)CC2)Oc2ccccc21	none
Cc1ccccc1OCC(=O)Nc1ccc(Cl)cc1	none
Cc1[nH]c2ccc(C(=O)NN)cc2c1C	TEAD-YAP inh 38
CCc1nn(C(CC)C(=O)NC2CCCC2)c(=O)c2cc3occc3n12 (centres undefined)	none
CCOCCc1nnc(NC(=O)CS(=O)(=O)c2ccccc2)s1	none
COc1cc(Nc2ccnc(Nc3ccc(-n4ccnc4)cc3)n2)cc(OC)c1OC	TEAD-YAP inh 51.5
Cc1ccc(C(C)C)c(OCC(=O)Nc2ccc(C(=O)Nc3cccc4ccccc34)cc2)c1	TEAD-YAP inh 59.6
Cc1ccccc1OCc1nc2ccc(-c3cn[nH]c3C)cc2c(=O)[nH]1	TEAD-YAP inh 48.0
CN(C)c1ccc(-c2ccc(OC3CCN(c4ncccn4)CC3)cc2)cn1	TEAD-YAP inh 48
CN(C)c1ccc(Nc2c([N+](=O)[O-])c(=O)oc3ccccc23)cc1	TEAD-YAP inh 53
O=C(COc1ccc(Br)cc1)OCc1ccccc1	FBW7 activator 1.9
c1ccc(OCCNc2nc(Nc3ccncn3)nc3nc[nH]c23)cc1	FBW7 activator 33
CCOc1ccc(-n2c(-c3ccccc3)c[n+]3c2CCC3)cc1	TEAD-YAP inh 49.0
CC(=O)c1ccc(NC(=O)c2ccc(N(Cc3ccccc3)S(C)(=O)=O)cc2)cc1	none
CCc1nc2sc3c(c2c2nnnn12)CCC3	none
CN1CCN(c2ccc(-c3cc(C(=O)NCc4nc5ccccc5[nH]4)ccn3)cc2)CC1	TEAD-YAP inh 88
COc1ccc(Nc2cc(-c3cncc(-c4ccccc4)c3)nc(C)n2)cc1	TEAD-YAP inh 50
CC(=O)O[C@H]1C(=O)[C@@]2(C)[C@H]([C@H](OC(=O)c3ccccc3)[C@]3(O)C[C@H](OC(=O)[C@H](O)[C@@H](NC(=O)c4ccccc4)c4ccccc4)C(C)=C1C3(C)C)[C@]1(OC(C)=O)CO[C@@H]1C[C@@H]2O	TEAD-YAP inh 64
COc1cccc(CN(CCN(C)C)C(=O)Nc2ccc(-c3cn[nH]c3)cc2N(C)C)c1	TEAD-YAP inh 50
CNc1nnc(-c2cccc(OC)c2)s1	none
O=C1CN(S(=O)(=O)c2ccc(Br)cc2)c2ccccc2N1	none
CCOC(=O)C1=C(C)N=c2s/c(=C/c3ccc(-c4ccccc4C#N)o3)c(=O)n2C1c1cc(OC)ccc1OC (centres undefined)	none
CC(=O)c1c(C)nn(CC(O)COc2ccc(C(=O)c3ccc(Cl)cc3)cc2)c1C (centres undefined)	TEAD-YAP inh 39.9
COc1cc(NC(=O)c2ccc3nc(Nc4ccccn4)sc3c2)cc(OC)c1OC	TEAD-YAP inh 32
CCOC(=O)C1=C(N)n2c(s/c(=C\c3ccc(OC)c(OC)c3)c2=O)=C(C#N)C1c1ccc(OC)c(OC)c1 (centres undefined)	TEAD-YAP inh 59
CCCOc1ccc(C2Oc3ccc(Br)cc3C3CC(c4ccccc4)=NN32)cc1 (centres undefined)	none
Cc1cc(Cl)ccc1OCC(=O)Nc1sc2c(c1C(N)=O)CCCC2	none
Cc1ccc(F)cc1NC(=O)c1sc2ncn(Cc3ccccc3F)c(=O)c2c1C	none
COc1ccc(/C=C2\SC(=Nc3cccc4ccccc34)NC2=O)c(OC)c1	TEAD-YAP inh 59
c1ccc(Nc2nc(Nc3ccccc3)nc(Oc3ccccc3)n2)cc1	none
COc1ccccc1NC(=O)Cn1cnc2sc(C(=O)N3CCN(c4ccccc4)CC3)c(C)c2c1=O	none
O=C(CSc1nccc(=O)[nH]1)Nc1nc(-c2ccccc2)cs1	none
c1ccc(-n2ncc3c(N4CCOCC4)ncnc32)cc1	TEAD-YAP inh 70
COc1cc(-c2[nH]nc3c2C(c2ccccc2Br)C(C#N)=C(N)O3)cc(OC)c1OC (centres undefined)	TEAD-YAP inh 35.8
CCc1ccccc1Nc1nc(N)nc(CCl)n1	TEAD-YAP inh 45
Cc1cc(C(=O)N/N=C/c2ccccc2O)n[nH]1	none
Cc1cccc(-c2nnc(SCC(=O)Nc3ccccc3F)o2)c1	TEAD-YAP inh 64
CN1C(=O)N(C)C(NNC(N)=S)C1NNC(N)=S (centres undefined)	TEAD-YAP inh 87.7
CCCN1C(=O)/C(=C2\SC(=S)NC2=O)c2ccccc21	none
O=S(=O)(NCc1cn2ccsc2n1)c1ccc(Oc2ccccc2)cc1	TEAD-YAP inh 35
CC(C)[C@@H](CO)Nc1ccc2ncc(-c3ccco3)n2n1	TEAD-YAP inh 52.8
COCCNC(=O)c1ccccc1NC(=O)C(C)N(c1ccc(C)cc1)S(C)(=O)=O (centres undefined)	none
COc1ccc(-c2nc(-c3ccncc3)no2)cc1	none
Cc1cc(C(=O)N/N=C/c2ccccc2OC(F)F)c2ccccc2n1	TEAD-YAP inh 34
COCCNc1ccc2ncc(-c3cccc(CO)c3)n2n1	TEAD-YAP inh 33
NC(=O)c1ccc(-n2c(CCC(=O)O)ccc2-c2ccccc2)cc1	none
CCCOC(=O)c1cccc(NC(=O)COc2ccccc2Cl)c1	TEAD-YAP inh 45
CC(Oc1ccccc1)C(=O)NCc1ccccc1Cl (centres undefined)	none
COc1ccc(C)cc1Nc1c2c(nc3ncnn13)CCC2	TEAD-YAP inh 38
Cc1ccc(NC(=O)Cn2cc(C#N)c3ccccc32)c(C)c1	none
O=C1NC(c2cccc(Br)c2)Nc2ccccc21 (centres undefined)	TEAD-YAP inh 49
Nc1nc2ncc(CNc3ccc(C(=O)NC(CCC(=O)O)C(=O)O)cc3)nc2c(=O)[nH]1 (centres undefined)	none
COc1ccccc1N1CCN(S(=O)(=O)c2ccc3c(c2)OCC(=O)N3)CC1	none
COc1ccc2oc(C(Cl)(Cl)Cl)cc(=O)c2c1	TEAD-YAP inh 50.1
O=C1NC2(CCN(C(=O)c3cccn4c(=O)c5ccccc5nc34)CC2)Oc2ccccc21	none
CC1=C(C(=O)OC(C)C)C(c2ccsc2)C2=C(CC(c3cccs3)CC2=O)N1 (centres undefined)	TEAD-YAP inh 67
O=C(N/N=C/c1ccc(O)c(O)c1O)c1ccccc1-n1cccc1	MITF inh 56
COc1cccc(S(=O)(=O)N2CCC(c3nc(-c4ccccc4)no3)CC2)c1	none
Nc1nc(NCc2ccccc2)cc(N2CCCC2CO)n1 (centres undefined)	TEAD-YAP inh 44.8
CS(=O)(=O)Nc1cccc(-c2ccnc(Nc3ccccc3)n2)c1	TEAD-YAP inh 67.8
COc1ccccc1OCCOCCN1CC(C)OC(C)C1 (centres undefined)	none
Cc1ccc(S(=O)(=O)Nc2nc3ccc(C)cc3nc2Nc2ccc(C)c(C)c2)cc1	none
